The panel holds about 79,000 compounds, 15% with a hit somewhere; the sample as a whole holds those more often. Unmarked numbers belong to inactive results. Calls of active or inactive are those of the source. Rule as the data show it: active = growth inhibition above about 70%; inactive = the rest.
What was measured:
[1] = NCI Yeast Anticancer Drug Screen. Data for the rad50 strain (AID 155);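 also: 0% = growth of vehicle-only cultures of the same strain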; conditions: S. cerevisiae rad50 strain growth inhibition; at 50.0 µM; hits give high values
In short: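 Compounds were tested on a yeast strain with an engineered DNA damage repair alteration; the reported value is growth inhibition normalised to vehicle treatment.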

[2] = NCI Yeast Anticancer Drug Screen. Data for the mec2-1 strain (AID 157); conditions: S. cerevisiae mec2-1 strain, at 50.0 µM, hits give high values
In short: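 Test agents were screened against the mec2-1 yeast strain, with defined DNA repair or cell cycle alteration. Growth was scored as inhibition against vehicle-only controls.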

[3] = NCI Yeast Anticancer Drug Screen. Data for the sgs1 mgt1 strain (AID 161);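 also: 0% = growth of cultures given vehicle only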; conditions: S. cerevisiae sgs1 mgt1 strain, at 50.0 µM, hits give high values
In short: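 Test agents were incubated with a DNA-repair-mutant yeast strain. Growth was then read and compared against vehicle-treated controls.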

[4] = NCI Yeast Anticancer Drug Screen. Data for the cln2 rad14 strain (AID 165);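 also: 0% = growth equal to vehicle treated cultures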; conditions: S. cerevisiae cln2 rad14 strain, at 50.0 µM, hits give high values
In short: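 Growth of compound-exposed yeast (cln2 rad14 genotype) measured and expressed as inhibition relative to vehicle.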

[5] = NCI Yeast Anticancer Drug Screen. Data for the bub3 strain (AID 167); conditions: S. cerevisiae bub3 mutant strain, at 50.0 µM, hits give high values
In short: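 Growth of a checkpoint-deficient yeast mutant is measured after compound exposure. Values represent inhibition relative to vehicle.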

[6] = NCI Yeast Anticancer Drug Screen. Data for the mlh1 rad18 strain (AID 175); conditions: S. cerevisiae mlh1 rad18 strain growth inhibition; at 50.0 µM; hits give high values
In short: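 In this whole-cell yeast screen, a strain with altered DNA damage repair is challenged with compound, and its growth is measured against matched vehicle-treated controls.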

SMILES	growth inhibition [1]	growth inhibition [2]	growth inhibition [3]	growth inhibition [4]	growth inhibition [5]	growth inhibition [6]
ClC1=C(Cl)C2(Cl)C=CC1(Cl)C2	4.05%	-3.05%	4%	-14.2%	1.9%	6.6%
CCCCCC(=O)OCCOCCCC	2.05%	4%	-4.6%	-35.4%	6.85%	5.85%
Cc1ccc(C(CS(=O)(=O)c2ccc(C)cc2)c2ccccc2)cc1 (stereo unspecified)	0.5%	6.15%	-7.8%	-20.1%	1.7%	-19.9%
C1CCN(SN2CCCCC2)CC1	-4.4%	-15.7%	-3.6%	-13.2%	4.75%	5.7%
CN(C)CC1CC(O)C(CN(C)C)CC1O (stereo unspecified)	-6.2%	-13.4%	-20.2%	-6.15%	-6.25%	-8.95%
O=C(COc1ccc(Cl)cc1Cl)Nc1ccc(N=Nc2ccccc2)cc1	-0.5%	7.55%	-1.95%	-3.65%	-2.8%	19.9%
CC(=O)Nc1cccc2c1C(=O)c1c(c(O)c3ccccc3c1O)C2=O	24.9%	-9.85%	-12.8%	-9.3%	-8.4%	-1.85%
Cc1ccccc1N=Cc1ccccc1O.[Co]	12.2%	11.2%	27.4%	-17.4%	0.3%	32%
O=C(c1ccc(Cl)cc1)c1nnc(Cl)s1	-4.7%	2.2%	-6.7%	-10.8%	24.8%	2.3%
NOCc1nnc(Nc2ccccc2)s1	7.25%	3.8%	5.8%	19.3%	-4.4%	5.55%
CCOC(=O)NC(=S)C1=C(N2CCOCC2)CCC1	-16.1%	-34.4%	1.95%	7.25%	-28.4%	6.45%
Cc1ccncc1C#N	5%	-2.25%	-0.9%	6.55%	0.3%	3.95%
CCOC(=O)C(C#N)(CCC#N)CCC#N	26.3%	6.8%	9.05%	-3.45%	9.4%	12.6%
COc1ccccc1-c1ccc([N+](=O)[O-])cc1[N+](=O)[O-]	18.9%	-5.7%	-1.9%	8.65%	22.2%	14.8%
Cc1ccc(S(=O)(=O)OC2C(CI)OCOC(CI)C2OS(=O)(=O)c2ccc(C)cc2)cc1 (stereo unspecified)	-1.05%	-7.3%	-6.3%	-20.4%	-21.6%	-14.8%
NCC1(N2CCOCC2)C2CCCC21CNc1ccccc1 (stereo unspecified)	-37.2%	-46.1%	-16%	-4.65%	-35.1%	-21%
[N-]=[N+]=NC[C@H]1OCO[C@H](CN=[N+]=[N-])[C@H]2OCCOCCOc3ccccc3OCCOCCO[C@@H]21	-13.2%	-9.65%	-11.6%	-15.6%	-30.9%	-18.1%
O=[N+]([O-])c1ccsc1Cl	-7.85%	-3.6%	-14.6%	-40.2%	-4.1%	-5.05%
O=C(CBr)OCCC1CCCCC1	49.2%	4.7%	47.9%	-36.5%	3.05%	32.5%
COC(=O)C1Cc2ccc(C)cc2C1=O (stereo unspecified)	-37.7%	-4.6%	-1.95%	26.1%	15.4%	-4.3%
CN(C)c1ccc(SSc2ccc(N(C)C)cc2)cc1	-6.9%	-20.6%	3.2%	-3.9%	6.55%	1.25%

SMILES	growth inhibition [1]	growth inhibition [2]	growth inhibition [3]	growth inhibition [4]	growth inhibition [5]	growth inhibition [6]
COc1c(O)cc2oc(-c3ccc(O)cc3)cc(=O)c2c1O	11%	-5.7%	29.8%	10.8%	16.2%	-0.05%
CC(=O)OC1CCC2(C)C(=CCC3C2CCC2(C)C3CCC23OCCS3)C1 (stereo unspecified)	34.5%	3.4%	9.35%	9.1%	-4.35%	8.5%
COc1ccc2nc3c([N+](=O)[O-])ccc(NCCCN(C)C)c3c(NCCCN(C)C)c2c1	-5.15%	9.3%	11.7%	38.3%	-28.4%	-1.6%
CSc1nc(SC)c2c(C(N)=S)[nH]nc2n1	23.3%	20.9%	47%	19.7%	18.6%	23.6%
CN1CCN=C(C(=O)O)C=C1c1ccccc1O	28.9%	26.7%	26.7%	-28.2%	-2.4%	11.9%
COC(=O)c1s/c(=N\C(=S)N(C)C)n(-c2ccc(Cl)cc2)c1C(=O)OC	-0.4%	2.25%	-4.1%	-40.1%	-21.9%	-3.2%
COc1c(C)c(OC)c(C(=O)CC(C)C)c(OC)c1C	0.4%	5.05%	35.2%	20.4%	19.7%	-29.6%
CSc1cnc(N)s1	14.6%	14.8%	3%	-13.1%	-2.45%	32.4%
CCn1c(=O)c2ccccc2c2cc([N+](=O)[O-])ccc21	7.65%	18.1%	2.75%	17.1%	12.2%	-2.7%
O=C(Nc1cccc2ccccc12)Oc1cccc2cccnc12	98% (active)	96.9% (active)	97.5% (active)	94% (active)	98.5% (active)	98% (active)
CCCCOC(=O)c1ccc(NC(=O)Nc2ccc([N+](=O)[O-])cc2OC)cc1	-24.2%	-11.1%	-17.6%	50.7%	-0.8%	6.05%
O=S1(=O)CC=CC1	-10.2%	3.45%	-7.95%	13.2%	11.9%	3.15%
CCc1c(O)c2c(c(O)c1C(C)=O)C(=O)c1c(cc(O)c(C(=O)O)c1C(=O)O)C2=O	-3.15%	9.8%	24.2%	10.2%	20.3%	12.8%
C[n+]1cccc2c(=O)c3ccccc3oc21	0.8%	-14.5%	-6.25%	-17.9%	4.65%	-20.2%
COP(=O)(OC)C(Cc1cn(C(C)=O)c2ccccc12)C(=O)O (stereo unspecified)	-53.3%	-69.5%	-56.8%	-25.1%	-27.4%	-37.5%
Cc1cc2c(cc1Cl)SSc1cc(Cl)c(C)cc1S(=O)(=O)Nc1nc(N)nn1C(O)n1nc(N)nc1NS2(=O)=O	7.65%	11.4%	9.1%	20.7%	30.4%	0.45%
COCCOC(=O)c1ccc(C(N)=NC2CCCCC2)cc1	-1.2%	4.25%	3.9%	0.95%	8.65%	-0.7%
CCCCc1[nH]nc(-c2n[nH]c(CCCC)c2C)c1C	25.4%	14.1%	28.5%	7.95%	18.6%	27.9%
C[C@H]1CCCCC[C@@H]2CC(=O)CC2C(=O)CCC(=O)O1 (stereo partly specified)	17.6%	-4.25%	-10.6%	8.05%	-8.85%	12.7%
Cc1cccc(Cl)c1NC(=O)c1cccc([N+](=O)[O-])c1	0.15%	40.6%	22.9%	-7.95%	32.4%	46.4%

From PubChem BioAssay (NCI)
